Source: PubChem BioAssay (NCI)
The panel holds about 83,000 compounds, 20% with a hit somewhere; the sample as a whole holds those more often.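 Assay: single dose, 48 h. Readout: percent growth (0 = no net growth; negative = cell death). Active: <10.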 Active and inactive are the calls of the source.

How the values were obtained:
Assay in all cases: NCI-60 one-dose screen, 48 h (100 = growth as untreated, 0 = no growth, -100 = all killed)
Details in all cases: 10 µM
HCT-15 colon = test system: HCT-15 colon
HT29 colon = test system: HT29 colon
SNB-75 CNS = test system: SNB-75 CNS
U251 CNS = test system: U251 CNS
PC-3 prostate = test system: PC-3 prostate
SK-MEL-5 melanoma = test system: SK-MEL-5 melanoma
UACC-62 melanoma = test system: UACC-62 melanoma
LOX IMVI melanoma = test system: LOX IMVI melanoma
SK-MEL-28 melanoma = test system: SK-MEL-28 melanoma
SK-MEL-2 melanoma = test system: SK-MEL-2 melanoma
EKVX NSCLC = test system: EKVX NSCLC
UO-31 renal = test system: UO-31 renal
TK-10 renal = test system: TK-10 renal
ACHN renal = test system: ACHN renal
CAKI-1 renal = test system: CAKI-1 renal
A498 renal = test system: A498 renal
CCRF-CEM leukemia = test system: CCRF-CEM leukemia
MOLT-4 leukemia = test system: MOLT-4 leukemia
SN12C renal = test system: SN12C renal

Measured: growth

Cn1cc(/C=N/Nc2cccc(Cl)n2)c2ccccc21
inactive: HCT-15 colon 28.2% | HT29 colon 44.1% | SNB-75 CNS 70.7% | U251 CNS 56.2% | PC-3 prostate 58.4% | SK-MEL-5 melanoma 71.7% | UACC-62 melanoma 67.7% | LOX IMVI melanoma 50.1% | SK-MEL-28 melanoma 104% | SK-MEL-2 melanoma 87.5% | EKVX NSCLC 57.9% | UO-31 renal 40.7% | TK-10 renal 113% | ACHN renal 71.4% | CAKI-1 renal 66.9% | A498 renal 101% | CCRF-CEM leukemia 48.2% | MOLT-4 leukemia 32.9%

O=C1N/C(=N\c2nccs2)S/C1=C\c1cccs1
inactive: HCT-15 colon 17.4% | HT29 colon 39.6% | SNB-75 CNS 69.6% | U251 CNS 29.5% | PC-3 prostate 41.3% | SK-MEL-28 melanoma 14.6% | SK-MEL-2 melanoma 40.7% | EKVX NSCLC 19% | SN12C renal 45.8% | UO-31 renal 20.8% | TK-10 renal 55.2% | ACHN renal 17.1% | CAKI-1 renal 20.2% | A498 renal 73.2% | CCRF-CEM leukemia 19.1% | MOLT-4 leukemia 17%
active: SK-MEL-5 melanoma -76.9% | UACC-62 melanoma -18.9% | LOX IMVI melanoma 8.62%

Cc1ccc([N+](=O)[O-])c(C(=O)Nc2ccc(-c3ccc4c(c3)NC(=O)/C4=C\c3ccc[nH]3)cc2)c1
active: HCT-15 colon -17.3% | U251 CNS 6.92%
inactive: HT29 colon 46.5% | SNB-75 CNS 42.7% | PC-3 prostate 21.3% | SK-MEL-5 melanoma 101% | UACC-62 melanoma 39.5% | LOX IMVI melanoma 21.9% | SK-MEL-28 melanoma 94.8% | SK-MEL-2 melanoma 75.5% | EKVX NSCLC 25.7% | SN12C renal 60.1% | UO-31 renal 76.6% | TK-10 renal 105% | ACHN renal 66.4% | CAKI-1 renal 69.4% | A498 renal 134% | CCRF-CEM leukemia 22.1% | MOLT-4 leukemia 14.1%

COC(=O)CC1CC1C1Cc2c(nc(N(C)S(C)(=O)=O)nc2C(C)C)-c2ccc(F)cc21 (configuration not stated)
inactive: HCT-15 colon 58.7% | HT29 colon 66.9% | SNB-75 CNS 92.3% | U251 CNS 84.9% | PC-3 prostate 33.9% | SK-MEL-5 melanoma 57.2% | UACC-62 melanoma 56.5% | LOX IMVI melanoma 79.1% | SK-MEL-28 melanoma 104% | SK-MEL-2 melanoma 80.9% | EKVX NSCLC 87% | SN12C renal 94.9% | UO-31 renal 71.5% | TK-10 renal 114% | ACHN renal 86.6% | CAKI-1 renal 52.1% | A498 renal 117% | CCRF-CEM leukemia 61.5% | MOLT-4 leukemia 38.6%

NS(=O)(=O)c1ccc(N=Nc2c(O)n(CC(=O)Nc3ccccc3Br)c3ccccc23)cc1
active: HT29 colon 9.73% | SK-MEL-2 melanoma 1.95%
inactive: HCT-15 colon 38.2% | SNB-75 CNS 77% | U251 CNS 25.1% | PC-3 prostate 39.7% | SK-MEL-5 melanoma 14.7% | UACC-62 melanoma 31.2% | SK-MEL-28 melanoma 24.9% | EKVX NSCLC 49.1% | SN12C renal 47.6% | UO-31 renal 14.4% | ACHN renal 13.9% | CAKI-1 renal 23.7% | A498 renal 94.1% | CCRF-CEM leukemia 57.2% | MOLT-4 leukemia 41.4%
